Source: PubChem BioAssay (Tox21)
Records with an inconclusive call do not appear. The source made the active and inactive calls. Unless noted, calls come from the whole dose curve; as a rule, active = well fitted curve in the direction sought with a large enough effect in the repeat runs; inconclusive = weak or mixed curves; inactive = flat fitted curve, though single readings scatter.

Tests used:
[1] = qHTS assay to test for compound auto fluorescence at 535 nm (green) in HEK293 cells (AID 720680)
[2] = qHTS assay to test for compound auto fluorescence at 460 nm (blue) in HEK293 cell free culture (AID 720681)
Procedure, shortened: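 Compounds were added to cell-free DMEM with 10% FBS and fluorescence read directly. The blue channel used 405 nm excitation and 460 nm emission, with triamterene as the reference fluorophore.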

[3] = qHTS assay to test for compound auto fluorescence at 535 nm (green) in HEK293 cell free culture (AID 720682)
Procedure, shortened: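 Steps: dispense DMEM/10% FBS into empty wells; pin in compound or DMSO; measure fluorescence at 485/535 nm. Values are fluorescein equivalents.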

[4] = qHTS assay to test for compound auto fluorescence at 590 nm (red) in HEK293 cell free culture (AID 720683)
Procedure, shortened: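 Cell-free wells of DMEM with 10% FBS received compound, and intrinsic fluorescence was read at excitation/emission 540/590 nm. Values expressed as equivalence to Rose Bengal sodium.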

[5] = qHTS assay to test for compound auto fluorescence at 590 nm (red) in HepG2 cell free culture (AID 720684)
Procedure, shortened: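 Rose Bengal sodium served as the reference for red signal. Test compounds were dispensed into serum-containing MEM (10% FBS) without cells, and plates were read at 540/590 nm.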

[6] = qHTS assay to test for compound auto fluorescence at 460 nm (blue) in HepG2 cell free culture (AID 720685)
Procedure, shortened: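 Cell-free plates of MEM plus 10% FBS received 23 nL compound or DMSO vehicle; blue-channel (405/460 nm) intensity scored against triamterene as reference fluorophore.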

[7] = qHTS assay to test for compound auto fluorescence at 535 nm (green) in HepG2 cell free culture (AID 720686)
[8] = qHTS assay to test for compound auto fluorescence at 460 nm (blue) in HepG2 cells (AID 720687)
Procedure, shortened: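 HepG2 cells in MEM with 10% FBS, attached overnight at 37 C, were exposed to compound or DMSO for 1 hr at 37 C, 5% CO2. Blue fluorescence was read at 405/460 nm, with triamterene as reference fluorophore.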

[9] = biological target: Glucocorticoid receptor (Homo sapiens) (UniProt P04150); assay: qHTS assay to identify small molecule agonists of the glucocorticoid receptor (GR) signaling pathway (AID 720691; active = well fitted activation curve with a large enough effect in the signal ratio in the repeat runs, not every such curve was filed as active; the % refers to the signal ratio)
Sequence of Glucocorticoid receptor (Homo sapiens) (P04150 whole entry, looked up): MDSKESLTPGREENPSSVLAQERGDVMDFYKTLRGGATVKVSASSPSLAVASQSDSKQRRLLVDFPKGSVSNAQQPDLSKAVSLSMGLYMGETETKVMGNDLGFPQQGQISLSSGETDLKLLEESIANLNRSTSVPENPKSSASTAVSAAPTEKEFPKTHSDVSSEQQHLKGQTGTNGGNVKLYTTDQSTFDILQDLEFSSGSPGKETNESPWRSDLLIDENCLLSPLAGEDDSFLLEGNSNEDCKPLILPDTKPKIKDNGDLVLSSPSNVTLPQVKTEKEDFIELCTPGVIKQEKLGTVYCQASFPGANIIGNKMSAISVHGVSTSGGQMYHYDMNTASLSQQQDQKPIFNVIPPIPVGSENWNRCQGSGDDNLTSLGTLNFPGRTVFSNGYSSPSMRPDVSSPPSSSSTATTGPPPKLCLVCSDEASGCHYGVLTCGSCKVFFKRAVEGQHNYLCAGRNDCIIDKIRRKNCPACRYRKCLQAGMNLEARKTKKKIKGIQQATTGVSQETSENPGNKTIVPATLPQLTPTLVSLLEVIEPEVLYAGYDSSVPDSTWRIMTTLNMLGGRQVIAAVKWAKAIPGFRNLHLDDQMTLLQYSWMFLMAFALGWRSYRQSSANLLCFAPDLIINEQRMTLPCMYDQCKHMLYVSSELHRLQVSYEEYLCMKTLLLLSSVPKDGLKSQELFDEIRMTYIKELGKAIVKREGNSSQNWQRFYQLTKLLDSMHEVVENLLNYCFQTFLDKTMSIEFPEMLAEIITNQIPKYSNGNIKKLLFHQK
Procedure, shortened: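 Steps: seed GR-bla HeLa cells, incubate 4 h at 37 C/5% CO2; pin-transfer DMSO-dissolved compounds; incubate 18 h at 37 C; add LiveBLAzer B/G FRET substrate; after 2 h at room temperature, measure fluorescence.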

[10] = biological target: Glucocorticoid receptor (Homo sapiens) (UniProt P04150); assay: qHTS assay to identify small molecule antagonists of the glucocorticoid receptor (GR) signaling pathway (AID 720692; active = well fitted inhibition curve with a large enough effect in the signal ratio in the repeat runs, not every such curve was filed as active; the % refers to the signal ratio)
Procedure, shortened: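 Antagonism was scored as loss of dexamethasone-driven (5 nM final) reporter signal in HeLa cells bearing a glucocorticoid response element–beta-lactamase construct, after 18 h compound exposure at 37 C and 2 h FRET substrate loading.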

Measured: Potency

CCc1cc(C(N)=S)ccn1
inactive: all assays above

OC[C@@H](O)[C@@H](O)[C@H](O)[C@H](O)CO
not listed: [9] | [10]
inactive: all other assays above

CC(C)CC(C)CC(O)CC(C)C (centres undefined)
not listed: [9] | [10]
inactive: all other assays above

COCCOCCOC
not listed: [9] | [10]
inactive: all other assays above

CCCCNC(=O)NS(=O)(=O)c1ccc(N)cc1
not listed: [9] | [10]
inactive: all other assays above

Cc1c(N(C)CS(=O)(=O)O)c(=O)n(-c2ccccc2)n1C
not listed: [10]
inactive: all other assays above

Cc1cccc(C)c1O
not listed: [9] | [10]
inactive: all other assays above

CCCCCCCCCCCCCC(=O)OC(C)C
inactive: all assays above

CCN1CCCC1=O
inactive: all assays above

CC(C)=CCC/C(C)=C/CO
inactive: all assays above

NC(=O)OCC(COC(N)=O)c1ccccc1
inactive: all assays above

CCCCCCCCCCCCCCCCCC(=O)OCC(O)CO (centres undefined)
inactive: all assays above

CCCCOCCOCCSC#N
inactive: all assays above

COc1cc(C=O)ccc1O
not listed: [2] | [9] | [10]
inactive: all other assays above

NC(N)=NC(N)=NCCc1ccccc1
inactive: all assays above

C[C@]12C=CC(=O)C=C1CC[C@@H]1[C@@H]2C(=O)C[C@@]2(C)[C@H]1CC[C@]2(O)C(=O)CO
not listed: [2] | [9] | [10]
inactive: all other assays above

O=C(O)CCCCC1CCSS1 (centres undefined)
inactive: all assays above

NC(=O)NO
inactive: all assays above

CC(=O)/C=C/C1=C(C)CCCC1(C)C
not listed: [2] | [9] | [10]
inactive: all other assays above

Cc1cccc2ccccc12
not listed: [2] | [9] | [10]
inactive: all other assays above

COC(=O)c1ccc(C=O)cc1
inactive: all assays above

CO[C@H]1C=CO[C@@]2(C)Oc3c(C)c(O)c4c(O)c(c(/C=N/N5CCN(C)CC5)c(O)c4c3C2=O)NC(=O)/C(C)=C\C=C[C@H](C)[C@H](O)[C@@H](C)[C@@H](O)[C@@H](C)[C@H](OC(C)=O)[C@@H]1C
not listed: [2] | [9] | [10]
inactive: all other assays above
